About 2,000 (36%) of roughly 5,500 compounds were called active. About 18% were inconclusive and are not listed. Cut-off read from the data, not from the text of the source: active = normalized growth mostly below about 0.91 (no sharp cut-off); inconclusive = no clear call, values can overlap the other calls; inactive = mostly above about 0.92. The list shows a part of the results.
Assay: chemical genetic growth profiling, strain panel (AID 1159580);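 note: tested at 20 µM; growth read once vehicle control cultures reached saturation at 30 °C; 1 = growth at the plate median or of vehicle wells; lower values mean less growth of the strain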
Settings: growth OD

Measured: normalized growth

C#C[C@]1(O)CCC2C3CCC4=Cc5oncc5C[C@]4(C)C3CC[C@@]21C (some centres not stated)
inactive: S. cerevisiae deletion strains, locus YJR066W, strain TOR1, stronger effect = lower value 0.956 | S. cerevisiae deletion strains, locus YKL009W, strain mrt4, stronger effect = lower value 0.954 | S. cerevisiae deletion strains, locus YKL160W, strain elf1, stronger effect = lower value 0.925 | S. cerevisiae deletion strains, locus YKR026C, strain gcn3, stronger effect = lower value 0.948 | S. cerevisiae deletion strains, locus YKR091W, strain srl3, stronger effect = lower value 0.964 | S. cerevisiae deletion strains, locus YLL001W, strain dnm1, stronger effect = lower value 0.921 | S. cerevisiae deletion strains, locus YLL026W, stronger effect = lower value 0.94 | S. cerevisiae deletion strains, locus YLL041C, strain sdh2, stronger effect = lower value 0.961 | S. cerevisiae deletion strains, locus YLR058C, strain SHM2, stronger effect = lower value 0.898 | S. cerevisiae deletion strains, locus YLR102C, strain apc9, stronger effect = lower value 0.949 | S. cerevisiae deletion strains, locus YLR113W, strain HOG1, stronger effect = lower value 0.95 | S. cerevisiae deletion strains, locus YLR221C, strain rsa3, stronger effect = lower value 0.957 | S. cerevisiae deletion strains, locus YLR258W, strain gsy2, stronger effect = lower value 0.955 | S. cerevisiae deletion strains, locus YLR320W, strain mms22, stronger effect = lower value 0.914 | S. cerevisiae deletion strains, locus YLR342W, strain FKS1 (second series), stronger effect = lower value 0.926 | S. cerevisiae deletion strains, locus YLR357W, strain rsc2, stronger effect = lower value 0.944 | S. cerevisiae deletion strains, locus YLR370C, strain arc18, stronger effect = lower value 0.975 | S. cerevisiae deletion strains, locus YLR384C, strain iki3, stronger effect = lower value 0.958 | S. cerevisiae deletion strains, locus YML016C, strain PPZ1, stronger effect = lower value 0.935 | S. cerevisiae deletion strains, locus YML032C, strain rad52, stronger effect = lower value 0.928 | S. cerevisiae deletion strains, locus YML120C, strain ndi1, stronger effect = lower value 0.924 | S. cerevisiae deletion strains, locus YMR058W, strain fet3, stronger effect = lower value 0.938 | S. cerevisiae deletion strains, locus YMR078C, strain ctf18, stronger effect = lower value 0.923 | S. cerevisiae deletion strains, locus YMR125W, strain sto1, stronger effect = lower value 0.94 | S. cerevisiae deletion strains, locus YMR129W, stronger effect = lower value 0.959 | S. cerevisiae deletion strains, locus YMR205C, strain PFK2, stronger effect = lower value 0.92 | S. cerevisiae deletion strains, locus YMR223W, strain ubp8, stronger effect = lower value 0.953 | S. cerevisiae deletion strains, locus YMR231W, strain pep5, stronger effect = lower value 0.965 | S. cerevisiae deletion strains, locus YMR263W, strain SAP30, stronger effect = lower value 0.926 | S. cerevisiae deletion strains, locus YMR307W, strain GAS1, stronger effect = lower value 0.73 | S. cerevisiae deletion strains, locus YNL067W, strain RPL9B, stronger effect = lower value 0.927 | S. cerevisiae deletion strains, locus YNL183C, strain NPR1, stronger effect = lower value 0.95 | S. cerevisiae deletion strains, locus YNL209W, strain ssb2, stronger effect = lower value 0.991 | S. cerevisiae deletion strains, locus YNL248C, strain rpa49, stronger effect = lower value 0.982 | S. cerevisiae deletion strains, locus YNL250W, strain rad50, stronger effect = lower value 0.928 | S. cerevisiae deletion strains, locus YNL298W, strain CLA4, stronger effect = lower value 0.953 | S. cerevisiae deletion strains, locus YNL322C, strain KRE1 (second series), stronger effect = lower value 0.945 | S. cerevisiae deletion strains, locus YNR049C, strain mso1, stronger effect = lower value 0.961 | S. cerevisiae deletion strains, locus YNR052C, strain pop2, stronger effect = lower value 0.956 | S. cerevisiae deletion strains, locus YOL012C, strain htz1 0.535 | S. cerevisiae deletion strains, locus YOR001W, strain rrp6, stronger effect = lower value 0.972 | S. cerevisiae deletion strains, locus YOR061W, strain CKA2, stronger effect = lower value 0.904 | S. cerevisiae deletion strains, locus YOR069W, strain VPS5, stronger effect = lower value 0.955 | S. cerevisiae deletion strains, locus YOR070C, strain gyp1, stronger effect = lower value 0.975 | S. cerevisiae deletion strains, locus YOR080W, strain dia2, stronger effect = lower value 0.957 | S. cerevisiae deletion strains, locus YOR083W, strain WHI5, stronger effect = lower value 0.941 | S. cerevisiae deletion strains, locus YOR106W, strain vam3, stronger effect = lower value 0.963 | S. cerevisiae deletion strains, locus YOR136W, strain idh2, stronger effect = lower value 0.922 | S. cerevisiae deletion strains, locus YOR231W, strain MKK1, stronger effect = lower value 0.988 | S. cerevisiae deletion strains, locus YOR265W, strain rbl2, stronger effect = lower value 0.966 | S. cerevisiae deletion strains, locus YOR270C, strain vph1, stronger effect = lower value 0.824 | S. cerevisiae deletion strains, locus YOR290C, strain snf2, stronger effect = lower value 1 | S. cerevisiae deletion strains, locus YOR316C, strain cot1, stronger effect = lower value 0.925 | S. cerevisiae deletion strains, locus YPL051W, strain arl3, stronger effect = lower value 0.945 | S. cerevisiae deletion strains, locus YPL078C, strain atp4, stronger effect = lower value 0.902 | S. cerevisiae deletion strains, locus YPL106C, strain sse1, stronger effect = lower value 0.984 | S. cerevisiae deletion strains, locus YPL240C, strain hsp82, stronger effect = lower value 0.967 | S. cerevisiae deletion strains, locus YPL241C, strain CIN2, stronger effect = lower value 0.931 | S. cerevisiae deletion strains, locus YPL256C, strain CLN2, stronger effect = lower value 0.975 | S. cerevisiae deletion strains, locus YPR167C, strain met16, stronger effect = lower value 0.926 | S. cerevisiae strains, strain wild type, stronger effect = lower value 0.911
active: S. cerevisiae deletion strains, locus YKL068W, stronger effect = lower value 0.922 | S. cerevisiae deletion strains, locus YKL085W, strain MDH1 (second series), stronger effect = lower value 0.889 | S. cerevisiae deletion strains, locus YKL085W, strain MDH1, stronger effect = lower value 0.889 | S. cerevisiae deletion strains, locus YKR001C, strain vps1, stronger effect = lower value 0.831 | S. cerevisiae deletion strains, locus YLR027C, strain aat2, stronger effect = lower value 0.911 | S. cerevisiae deletion strains, locus YLR039C, strain RIC1, stronger effect = lower value 0.574 | S. cerevisiae deletion strains, locus YLR262C, strain YPT6 (second series), stronger effect = lower value 0.792 | S. cerevisiae deletion strains, locus YLR262C, strain YPT6, stronger effect = lower value 0.565 | S. cerevisiae deletion strains, locus YLR268W, strain sec22, stronger effect = lower value 0.838 | S. cerevisiae deletion strains, locus YLR330W, strain CHS5, stronger effect = lower value 0.902 | S. cerevisiae deletion strains, locus YLR342W, strain FKS1, stronger effect = lower value 0.875 | S. cerevisiae deletion strains, locus YLR371W, strain rom2, stronger effect = lower value 0.852 | S. cerevisiae deletion strains, locus YLR418C, strain cdc73, stronger effect = lower value 0.645 | S. cerevisiae deletion strains, locus YML124C, strain tub3, stronger effect = lower value 0.92 | S. cerevisiae deletion strains, locus YNL071W, strain lat1, stronger effect = lower value 0.841 | S. cerevisiae deletion strains, locus YNL233W, strain BNI4, stronger effect = lower value 0.843 | S. cerevisiae deletion strains, locus YNL271C, strain bni1, stronger effect = lower value 0.908 | S. cerevisiae deletion strains, locus YNL307C, strain MCK1, stronger effect = lower value 0.759 | S. cerevisiae deletion strains, locus YOL147C, strain pex11, stronger effect = lower value 0.899 | S. cerevisiae deletion strains, locus YOR144C, strain elg1, stronger effect = lower value 0.914 | S. cerevisiae deletion strains, locus YOR184W, strain ser1, stronger effect = lower value 0.59 | S. cerevisiae deletion strains, locus YPL055C, strain LGE1, stronger effect = lower value 0.75 | S. cerevisiae deletion strains, locus YPR119W, strain clb2, stronger effect = lower value 0.915 | S. cerevisiae deletion strains, locus YPR141C, strain kar3, stronger effect = lower value 0.895 | S. cerevisiae deletion strains, locus YPR163C, strain tif3, stronger effect = lower value 0.877 | S. cerevisiae deletion strains, strain wtn01, stronger effect = lower value 0.887
